According to PubChem BioAssay (NCI):
Compounds without any hit were thinned out: in the full panel of roughly 79,000, 15% have a hit. Calls of active or inactive are those of the source. Cut-off read from the data, not from the text of the source: active = growth inhibition above about 70%; inactive = the rest.

Tests used:
[1] = NCI Yeast Anticancer Drug Screen. Data for the rad52 strain (AID 147);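 note: 0% = growth of vehicle-treated control cultures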; details: S. cerevisiae rad52 mutant growth inhibition, active compounds read high
In short: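 DNA repair-defective yeast; compound exposure; growth scored against vehicle controls.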

[2] = NCI Yeast Anticancer Drug Screen. Data for the wt1 strain (AID 149);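 note: 0% = growth of vehicle-treated wt1 cultures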; details: S. cerevisiae wt1 strain (SPY 50644) growth inhibition, active compounds read high
In short: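 Measured: growth of wt1 yeast under compound versus vehicle treatment, reported as inhibition.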

[3] = NCI Yeast Anticancer Drug Screen. Data for the rad50EPP+ strain (AID 151);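 note: 0% = growth of vehicle-treated control cultures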; details: S. cerevisiae rad50 mutant strain, active compounds read high
In short: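 rad50EPP+ yeast treated with test compounds. Readout: growth vs vehicle control.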

[4] = NCI Yeast Anticancer Drug Screen. Data for the rad50 strain (AID 155);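 note: 0% = growth of vehicle-only cultures of the same strain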; details: S. cerevisiae rad50 strain growth inhibition, active compounds read high
In short: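 Growth of the mutant yeast was measured after compound exposure and referenced to vehicle-treated cultures.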

[5] = NCI Yeast Anticancer Drug Screen. Data for the mec2-1 strain (AID 157); details: S. cerevisiae mec2-1 strain, active compounds read high
In short: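 Growth inhibition is read against vehicle-treated controls after compound exposure of the mec2-1 yeast strain, which is defective in DNA damage repair or cell cycle control.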

[6] = NCI Yeast Anticancer Drug Screen. Data for the rad14 strain (AID 159);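 note: 0% = growth of vehicle-treated control cultures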; details: S. cerevisiae rad14 strain growth inhibition, active compounds read high
In short: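 Here, inhibition of yeast growth was measured after compound exposure, using a strain with a genetic defect in DNA damage repair and vehicle-treated cultures as the reference.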

[7] = NCI Yeast Anticancer Drug Screen. Data for the sgs1 mgt1 strain (AID 161);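 note: 0% = growth of cultures given vehicle only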; details: S. cerevisiae sgs1 mgt1 strain, active compounds read high
In short: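 Growth of a repair-deficient yeast mutant was monitored after compound treatment and expressed as inhibition relative to vehicle-treated cultures.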

[8] = NCI Yeast Anticancer Drug Screen. Data for the CLN2oe strain (AID 163);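 note: 0% = growth of vehicle-only control cultures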; details: S. cerevisiae CLN2oe strain, active compounds read high
In short: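 Compound-treated yeast; growth vs vehicle ctrl = % inhibition. Genetically altered strain (cell-cycle control).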

[9] = NCI Yeast Anticancer Drug Screen. Data for the cln2 rad14 strain (AID 165);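 note: 0% = growth equal to vehicle treated cultures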; details: S. cerevisiae cln2 rad14 strain, active compounds read high
In short: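 Growth inhibition, relative to vehicle-treated controls, is the read-out. The test organism is a yeast strain with defined genetic alterations, cln2 rad14.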

[10] = NCI Yeast Anticancer Drug Screen. Data for the bub3 strain (AID 167); details: S. cerevisiae bub3 mutant strain, active compounds read high
In short: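 Whole-cell yeast assay. The mutant strain was incubated with compounds, and growth inhibition was determined by comparison with vehicle-treated cells.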

[11] = NCI Yeast Anticancer Drug Screen. Data for the wt2 strain (AID 169);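 note: 0% = growth of vehicle-treated yeast cultures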; details: S. cerevisiae wt2 strain growth inhibition, active compounds read high
In short: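 Compound exposure of yeast; growth compared with vehicle controls; inhibition reported.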

[12] = NCI Yeast Anticancer Drug Screen. Data for the mlh1 strain (AID 171);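 note: 0% = growth of vehicle-treated control cultures of the same strain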; details: S. cerevisiae mlh1 strain growth inhibition, active compounds read high
In short: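 Compounds are applied to a genetically altered yeast strain, and its growth is compared with that of vehicle-treated cultures to give percent inhibition.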

[13] = NCI Yeast Anticancer Drug Screen. Data for the sgs1 strain (AID 173);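 note: 0% = growth of vehicle-only control cultures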; details: S. cerevisiae sgs1 mutant, active compounds read high
In short: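 Compounds applied to genetically altered yeast; growth compared with vehicle-treated cultures to give % inhibition.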

[14] = NCI Yeast Anticancer Drug Screen. Data for the mlh1 rad18 strain (AID 175); details: S. cerevisiae mlh1 rad18 strain growth inhibition, active compounds read high
In short: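 Cells of a genetically altered yeast strain, deficient in DNA damage repair, were treated with compound. Their growth was then compared with that of vehicle-treated cultures to give inhibition.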

[15] = NCI Yeast Anticancer Drug Screen. Data for the rad18 strain (AID 177); details: S. cerevisiae rad18 mutant growth inhibition, active compounds read high
In short: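 Compounds are applied to a repair-deficient yeast strain, and growth is compared with that of vehicle-treated cultures to give percent inhibition.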

[16] = NCI Yeast Anticancer Drug Screen. Data for the mgt1 strain (AID 153); details: S. cerevisiae mgt1 mutant growth inhibition, active compounds read high
In short: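 Growth inhibition relative to vehicle controls was scored for the mgt1 yeast strain after compound exposure.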

[17] = at 5.0 µM (retest, dose inferred, filed as 0.5)
[18] = at 50.0 µM (retest, dose inferred, filed as 5.0)

Measured: growth inhibition

O=C(Oc1ccc([N+](=O)[O-])cc1)c1ccc([N+](=O)[O-])cc1
active: [4]; [18] 82% | [7]; [18] 86% | [10]; [17] 76% | [10]; [18] 88% | [10]; at 50.0 µM 85% | [14]; [18] 83% | [14]; at 50.0 µM 86.2%
inactive: [1]; at 1.2 µM 7% | [1]; at 3.7 µM 7% | [1]; at 11.0 µM 1% | [1]; at 33.0 µM 19% | [1]; at 100.0 µM 26% | [2]; at 1.2 µM 1% | [2]; at 3.7 µM 0% | [2]; at 11.0 µM 3% | [2]; at 33.0 µM -1% | [2]; at 100.0 µM 11% | [3]; at 1.2 µM 5% | [3]; at 3.7 µM 2% | [3]; at 11.0 µM -3% | [3]; at 33.0 µM 9% | [3]; at 100.0 µM 11% | [4]; at 1.2 µM 9% | [4]; at 3.7 µM 6% | [4]; [17] 45% | [4]; at 11.0 µM 5% | [4]; at 33.0 µM 40% | [4]; at 50.0 µM 50.8% | [4]; at 100.0 µM 62% | [5]; at 1.2 µM 1% | [5]; at 3.7 µM 2% | [5]; [17] 25% | [5]; at 11.0 µM 2% | [5]; at 33.0 µM 7% | [5]; [18] 33% | [5]; at 50.0 µM 53.7% | [5]; at 100.0 µM 10% | [6]; at 1.2 µM 7% | [6]; at 3.7 µM 5% | [6]; at 11.0 µM 3% | [6]; at 33.0 µM 19% | [6]; at 100.0 µM 41% | [7]; [17] 61% | [7]; at 50.0 µM 68.5% | [8]; at 1.2 µM 1% | [8]; at 3.7 µM 2% | [8]; at 11.0 µM 2% | [8]; at 33.0 µM 10% | [8]; at 100.0 µM 10% | [9]; [17] 18% | [9]; [18] 28% | [9]; at 50.0 µM 31.1% | [10]; at 1.2 µM 3% | [10]; at 3.7 µM 4% | [10]; at 11.0 µM 4% | [10]; at 33.0 µM 12% | [10]; at 100.0 µM 15% | [11]; at 1.2 µM -7% | [11]; at 3.7 µM -5% | [11]; at 11.0 µM -8% | [11]; at 33.0 µM -8% | [11]; at 100.0 µM -5% | [12]; at 1.2 µM 3% | [12]; at 3.7 µM 2% | [12]; at 11.0 µM 2% | [12]; at 33.0 µM 17% | [12]; at 100.0 µM 35% | [13]; at 1.2 µM -4% | [13]; at 3.7 µM -18% | [13]; at 11.0 µM -22% | [13]; at 33.0 µM 7% | [13]; at 100.0 µM 43% | [14]; [17] 67% | [15]; at 1.2 µM 4% | [15]; at 3.7 µM 7% | [15]; at 11.0 µM 5% | [15]; at 33.0 µM 22% | [15]; at 100.0 µM 45%

O=C(C#Cc1ccccc1)/C=C/c1ccccc1
inactive: [1]; at 1.2 µM 4% | [1]; at 3.7 µM 3% | [1]; at 11.0 µM 29% | [2]; at 1.2 µM -6% | [2]; at 3.7 µM -9% | [2]; at 11.0 µM 10% | [2]; at 33.0 µM 51% | [3]; at 1.2 µM 1% | [3]; at 3.7 µM 20% | [3]; at 11.0 µM 53% | [16]; at 1.2 µM 0% | [16]; at 3.7 µM -5% | [16]; at 11.0 µM 3% | [16]; at 33.0 µM 28% | [4]; at 1.2 µM -6% | [4]; at 3.7 µM -8% | [4]; [17] -136% | [4]; at 11.0 µM 8% | [5]; at 1.2 µM 0% | [5]; at 3.7 µM 2% | [5]; [17] -43% | [5]; at 11.0 µM 4% | [5]; at 33.0 µM 16% | [5]; [18] 10% | [7]; [17] -53% | [8]; at 1.2 µM -7% | [8]; at 3.7 µM -7% | [8]; at 11.0 µM -2% | [8]; at 33.0 µM 14% | [9]; [17] -46% | [9]; [18] -23% | [10]; at 1.2 µM -2% | [10]; at 3.7 µM -1% | [10]; [17] -65% | [10]; at 11.0 µM 7% | [10]; [18] 53% | [12]; at 1.2 µM -9% | [12]; at 3.7 µM -2% | [12]; at 11.0 µM -3% | [12]; at 33.0 µM 49% | [13]; at 1.2 µM -4% | [13]; at 3.7 µM 2% | [13]; at 11.0 µM 24% | [14]; [17] -140%
active: [1]; at 33.0 µM 78% | [1]; at 100.0 µM 95% | [2]; at 100.0 µM 96% | [3]; at 33.0 µM 93% | [3]; at 100.0 µM 94% | [16]; at 100.0 µM 96% | [4]; at 33.0 µM 82% | [4]; [18] 72% | [4]; at 50.0 µM 99% | [4]; at 100.0 µM 94% | [5]; at 50.0 µM 77.3% | [5]; at 100.0 µM 96% | [7]; [18] 79% | [7]; at 50.0 µM 70.2% | [8]; at 100.0 µM 93% | [9]; at 50.0 µM 87.7% | [10]; at 33.0 µM 78% | [10]; at 50.0 µM 79.7% | [10]; at 100.0 µM 96% | [12]; at 100.0 µM 96% | [13]; at 33.0 µM 97% | [13]; at 100.0 µM 95% | [14]; [18] 72% | [14]; at 50.0 µM 77%

CCCC/C=C1\CCC(CN2CCCC2)C1=O (stereo unspecified)
active: [1]; at 100.0 µM 79% | [3]; at 100.0 µM 76% | [4]; at 50.0 µM 83% | [4]; at 100.0 µM 79% | [5]; at 100.0 µM 85% | [6]; at 33.0 µM 82% | [6]; at 100.0 µM 93% | [8]; at 33.0 µM 70% | [8]; at 100.0 µM 79% | [9]; at 50.0 µM 73.3% | [10]; [18] 81% | [10]; at 50.0 µM 80.7% | [10]; at 100.0 µM 94% | [11]; at 100.0 µM 74% | [12]; at 33.0 µM 76% | [12]; at 100.0 µM 97% | [13]; at 100.0 µM 94% | [14]; [18] 80% | [14]; at 50.0 µM 73.5% | [15]; at 100.0 µM 92%
inactive: [1]; at 1.2 µM -18% | [1]; at 3.7 µM -24% | [1]; at 11.0 µM -10% | [1]; at 33.0 µM 17% | [2]; at 1.2 µM -10% | [2]; at 3.7 µM -17% | [2]; at 11.0 µM 9% | [2]; at 33.0 µM 16% | [2]; at 100.0 µM 26% | [3]; at 1.2 µM -4% | [3]; at 3.7 µM -6% | [3]; at 11.0 µM -8% | [3]; at 33.0 µM 10% | [4]; at 1.2 µM 7% | [4]; at 3.7 µM 25% | [4]; [17] 40% | [4]; at 11.0 µM 20% | [4]; at 33.0 µM 40% | [4]; [18] 44% | [5]; at 1.2 µM 0% | [5]; at 3.7 µM 7% | [5]; [17] 4% | [5]; at 11.0 µM 27% | [5]; at 33.0 µM 23% | [5]; [18] 35% | [5]; at 50.0 µM 59.2% | [6]; at 1.2 µM 28% | [6]; at 3.7 µM 44% | [6]; at 11.0 µM 66% | [8]; at 1.2 µM 28% | [8]; at 3.7 µM 48% | [8]; at 11.0 µM 49% | [9]; [17] 39% | [9]; [18] 55% | [10]; at 1.2 µM 1% | [10]; at 3.7 µM 33% | [10]; [17] 50% | [10]; at 11.0 µM 39% | [10]; at 33.0 µM 63% | [11]; at 1.2 µM -33% | [11]; at 3.7 µM -17% | [11]; at 11.0 µM -3% | [11]; at 33.0 µM 20% | [12]; at 1.2 µM 22% | [12]; at 3.7 µM 36% | [12]; at 11.0 µM 56% | [13]; at 1.2 µM -1% | [13]; at 3.7 µM 22% | [13]; at 11.0 µM 44% | [13]; at 33.0 µM 67% | [14]; [17] 41% | [15]; at 1.2 µM -3% | [15]; at 3.7 µM 15% | [15]; at 11.0 µM 34% | [15]; at 33.0 µM 65%
